Most compounds without a hit are left out; they make up all but 2.8% or so of the library.
MsrA inhibitor: inhibits bovine methionine sulfoxide reductase A; purified bovine MsrA, absorbance read-out; inhibition, % at 15.5 µM; hit rate 0.75% among 360,000; AID 651718; in the data active = inhibition above about 4.5%;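 note: 0% = vehicle wells with enzyme and 100% = reference inhibitor wells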
rCAG RNA binder: binds r(CAG) RNA repeats | r(CAG) RNA repeat, TO-PRO-1 dye displacement fluorescence | inhibition, % at 3 µM | hit rate 1.3% among 370,000;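 active = inhibition above the plate cutoff, the mean of all test compounds on that plate plus 3 SD, cut at about 35% in these data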;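 note: 0% = DMSO alone and 100% = 100 µM mitoxantrone as full dye displacement; higher means more dye released from RNA so lower well fluorescence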
bovine MsrA act: bovine methionine sulfoxide reductase A activation; purified bovine MsrA, absorbance read-out; activation, % at 10.6 µM; hit rate 0.3% among 360,000; in the data active = activation above about 7.5%;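 note: 0% = vehicle and 100% = reference activator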
sPLA2-III inh: Inhibits HGIII-sPLA2 liposome hydrolysis, primary screen; QFRET BODIPY PC-A2 liposome hydrolysis, fluorescence; hit rate 0.56% among 370,000; inhibition, % at 12.2 µM; AID 743126; Q9NZ20;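 active = inhibition above mean plus 3 SD of compounds lying within the high and low control bounds, cut at about 19% in these data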;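 note: 0% = median of test compound wells and 100% = no enzyme DMSO wells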
Target sequence (Q9NZ20 whole entry, looked up): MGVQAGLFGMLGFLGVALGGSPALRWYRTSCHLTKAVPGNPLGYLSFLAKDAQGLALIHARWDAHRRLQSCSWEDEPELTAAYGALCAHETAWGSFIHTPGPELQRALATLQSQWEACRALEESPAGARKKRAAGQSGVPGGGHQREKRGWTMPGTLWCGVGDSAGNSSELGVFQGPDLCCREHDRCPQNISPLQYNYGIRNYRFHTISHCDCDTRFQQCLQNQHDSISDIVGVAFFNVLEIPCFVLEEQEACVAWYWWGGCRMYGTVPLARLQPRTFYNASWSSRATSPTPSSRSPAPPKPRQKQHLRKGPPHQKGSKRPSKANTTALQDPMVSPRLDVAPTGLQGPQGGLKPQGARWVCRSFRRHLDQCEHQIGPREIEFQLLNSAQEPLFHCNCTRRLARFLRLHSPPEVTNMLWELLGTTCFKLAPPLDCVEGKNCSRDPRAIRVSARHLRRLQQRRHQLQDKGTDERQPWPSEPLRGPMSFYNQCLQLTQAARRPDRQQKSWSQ
rCAG bind conf: r(CAG) RNA repeat binding, confirmation. AID 652065. inhibition, % at 3 µM. shares compounds with rCAG RNA binder. TO-PRO-1 dye displacement fluorescence. hit rate 70% among 4,300;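 active = inhibition above a per-plate cutoff, the mean inhibition of sample wells plus 3 SD, cut at about 35% in these data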;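 note: loss of TO-PRO-1 fluorescence as compound displaces dye from 1x1 AA loop RNA; 0% = DMSO only wells and 100% = 100 µM mitoxantrone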
dCAG dye counter: counter-screen for rCAG RNA binders: DNA CAG dye complex inhibitors. d(CAG) DNA oligo TO-PRO-1 dye displacement, fluorescence. shares compounds with rCAG RNA binder. hit rate 94% among 4,300. AID 652068. inhibition, % at 3 µM;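 active = inhibition above its plate's cutoff, the mean test-well inhibition plus 3 SD, cut at about 4.8% in these data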;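 note: 0% = DNA dye mix with DMSO and 100% = 100 µM mitoxantrone; hits displace the dye from DNA and so lower well fluorescence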
* = called active by the depositor; . = not tested or not shown.

SMILES	MsrA inhibitor	rCAG RNA binder	bovine MsrA act	sPLA2-III inh	rCAG bind conf	dCAG dye counter
CCCN1Cc2cccc(C(=O)NCc3cccs3)c2C1=O	-2	-6	-6	5	.	.
O=[N+]([O-])c1cc(Cl)cc(/C=N/Nc2nc3ccccc3s2)c1O	0	24	-9	1	.	.
Cc1ccnc(NS(=O)(=O)c2ccc(NC(=O)c3cc(-c4ccccc4)nc4ccccc34)cc2)n1	1	45*	0	-28	56*	16*
O=C(c1ccc2c(=O)n(CCc3ccccc3)c(=O)[nH]c2c1)N1CCN(c2ccc(F)cc2)CC1	1	2	-3	8	.	.
Cc1c(CCC(=O)N[C@@H](C)C(=O)O)c(=O)oc2cc3occ(-c4ccccc4)c3cc12	3	36*	-12	-9	45*	9.8*
Cc1ccc(S(=O)(=O)N2[C@@H](c3ccc(Br)cc3)C(C(=O)O)=CC[C@H]2c2ccc(Cl)c(Cl)c2)cc1	1	87*	-1	-149	82*	52*
CCOc1ccc(C(=O)N[C@H](C(=O)Nc2ccc(S(=O)(=O)Nc3nccs3)cc2)C(C)C)cc1	-1	47*	-2	-46	46*	15*
Cc1ccc(Nc2nc(N)c3ccccc3n2)cc1C	2	9	0	1	.	.
CC(C)CN(c1ccccc1)S(=O)(=O)c1nnc(NC(=O)c2ccco2)s1	2	48*	-7	-1	48*	16*
CCOc1ccccc1CN1CCNC(=O)C1CC(=O)N(C)CCc1ccccn1 (configuration not stated)	-1	-4	-3	13	.	.
O=C(O)c1cccc(N2C(=O)/C(=C/c3ccc(SCc4ccc(Cl)cc4)o3)SC2=S)c1	-1	67*	-5	-16	88*	61*
COc1ccc(N2CCN(C(=O)C(=O)c3c(C)[nH]c4ccccc34)CC2)cc1	1	2	-2	-3	.	.
COc1ccc(N2CCN(C(=O)CSc3nc4ccccc4c(=O)[nH]3)CC2)cc1	1	-2	-1	4	.	.
COc1ccc(C(=O)NNC(=S)NC(=O)c2cc(-c3ccccc3)nc3ccccc23)cc1	1	65*	1	-3	79*	33*
Nc1cc(N2CCOCC2)c(Cl)cc1[N+](=O)[O-]	1	-2	-1	-8	.	.
COCCN(Cc1ccccc1)C(=O)c1cc(-c2ccc(OC)c(OC)c2)nc2ccccc12	1	0	-9	-27	.	.
Cc1ccc(NC(=O)CSc2ccc(-c3ccccn3)nn2)cc1	0	-2	-2	-1	.	.
Cc1ccc2nc(-c3ccc(NC(=O)CSCC(=O)O)cc3)sc2c1	4	53*	-6	-20	39*	11*
CN1C(=O)/C(=C/c2ccc(C(=O)Nc3ccc(O)cc3C(=O)O)cc2)SC1=S	1	55*	-3	-12	94*	82*
N#Cc1c(-c2ccccc2)cc(-c2ccccc2)nc1SCC(=O)NCC(=O)O	2	41*	-4	-16	37*	10*
CCN(CC)S(=O)(=O)c1ccc(NC(=O)c2ccc(Sc3nncn3C)c([N+](=O)[O-])c2)cc1	0	36*	-7	-24	13	5.8*
O=C(/C=C/c1ccco1)c1cccnc1	2	36*	-4	10	10	5.2*
COc1ccc(N(CC(=O)Nc2cccc(C(F)(F)F)c2)S(=O)(=O)c2c(C)[nH]c(=O)[nH]c2=O)cc1	0	37*	-3	-29	33	8.3*
CCN(CC)c1ccc(C=Nc2cc(C)ccc2C)c(O)c1	3	-2	-14	-2	.	.
Cc1ccc(SCC(=O)Nc2c(Br)cnn2C)cc1	0	-3	1	-4	.	.
SMILES	MsrA inhibitor	rCAG RNA binder	bovine MsrA act	sPLA2-III inh	rCAG bind conf	dCAG dye counter
COc1cc(/C=C2\SC(=O)N(c3cccc(Cl)c3)C2=O)cc([N+](=O)[O-])c1O	1	37*	-2	-10	85*	44*
Clc1ccc(-c2ccc(/C=N/Nc3nncc(-c4ccccc4)n3)o2)cc1	-1	11	-1	-2	.	.
CC1=Nc2ccccc2/C1=C/c1nc(-c2ccc(C)s2)oc1O	1	46*	-2	-12	42*	22*
Cc1ccc([C@H]2C(C(=O)O)=CC[C@@H](c3ccc4c(c3)OCO4)N2S(=O)(=O)c2ccc(C)cc2)cc1	0	63*	0	-12	61*	22*
Cc1cc(-c2nc3cccnc3s2)ccc1NS(=O)(=O)c1ccc2c(c1)OCCO2	2	38*	-12	-57	47*	14*
COc1ccccc1C(=O)Nc1ccc(S(=O)(=O)Nc2nccs2)cc1	-1	22	-1	-14	.	.
